Key:
[1] = test system: Botulinum neurotoxin type F light chain protease (Clostridium botulinum); assay: Clostridium botulinum type F light chain protease inhibitors, microsphere substrate cleavage, validation (AID 588459); details: multiplex microsphere protease substrate cleavage assay, flow cytometry; at 10 µM; active compounds read high
[2] = biological target: Botulinum neurotoxin type A (Clostridium botulinum) (UniProt P0DPI0); assay: BoNT/A light chain protease inhibitors, biochemical, multiplex microsphere flow cytometry, validation set (AID 588460); details: at 10 µM, active compounds read high
Chain of Botulinum neurotoxin type A (Clostridium botulinum) (P0DPI0 whole entry, looked up): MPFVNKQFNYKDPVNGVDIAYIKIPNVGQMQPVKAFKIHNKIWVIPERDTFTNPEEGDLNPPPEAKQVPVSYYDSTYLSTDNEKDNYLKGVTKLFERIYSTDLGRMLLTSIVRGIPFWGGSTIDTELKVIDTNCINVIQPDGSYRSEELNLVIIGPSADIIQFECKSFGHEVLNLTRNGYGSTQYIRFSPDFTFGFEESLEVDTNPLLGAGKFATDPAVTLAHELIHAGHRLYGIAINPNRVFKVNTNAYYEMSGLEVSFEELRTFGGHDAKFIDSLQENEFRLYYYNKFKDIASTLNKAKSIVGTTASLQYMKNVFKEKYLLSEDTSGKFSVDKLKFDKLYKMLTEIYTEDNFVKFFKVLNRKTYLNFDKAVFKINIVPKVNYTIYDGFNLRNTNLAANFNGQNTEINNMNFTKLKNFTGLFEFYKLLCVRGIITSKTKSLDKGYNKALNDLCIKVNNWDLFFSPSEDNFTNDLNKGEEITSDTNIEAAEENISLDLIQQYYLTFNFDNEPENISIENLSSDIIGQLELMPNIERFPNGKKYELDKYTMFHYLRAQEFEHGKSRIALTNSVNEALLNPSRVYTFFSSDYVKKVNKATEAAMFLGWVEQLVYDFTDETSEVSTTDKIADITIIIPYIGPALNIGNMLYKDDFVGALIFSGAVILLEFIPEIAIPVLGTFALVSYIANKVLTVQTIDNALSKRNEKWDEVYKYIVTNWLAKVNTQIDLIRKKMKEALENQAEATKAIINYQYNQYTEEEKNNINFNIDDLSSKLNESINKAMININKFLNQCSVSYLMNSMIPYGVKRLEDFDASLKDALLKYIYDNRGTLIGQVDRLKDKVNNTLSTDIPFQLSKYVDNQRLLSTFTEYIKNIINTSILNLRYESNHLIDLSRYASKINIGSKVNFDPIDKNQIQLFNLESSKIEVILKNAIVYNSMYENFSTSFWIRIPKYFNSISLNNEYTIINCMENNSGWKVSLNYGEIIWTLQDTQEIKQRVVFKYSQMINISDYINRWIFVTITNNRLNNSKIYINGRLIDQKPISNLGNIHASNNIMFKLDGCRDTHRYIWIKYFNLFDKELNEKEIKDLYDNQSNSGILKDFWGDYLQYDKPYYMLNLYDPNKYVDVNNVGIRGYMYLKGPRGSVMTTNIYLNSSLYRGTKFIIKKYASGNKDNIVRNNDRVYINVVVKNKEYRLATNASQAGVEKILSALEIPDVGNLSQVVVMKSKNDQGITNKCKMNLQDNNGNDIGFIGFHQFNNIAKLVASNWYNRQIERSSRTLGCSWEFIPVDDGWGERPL

[3] = biological target: Lethal factor (Bacillus anthracis) (UniProt P15917); assay: Bacillus anthracis lethal factor inhibition, microsphere flow cytometry protease assay, validation at 10 µM (AID 588461); details: multiplex microsphere protease cleavage assay, active compounds read high
Chain of Lethal factor (Bacillus anthracis) (P15917 whole entry, looked up): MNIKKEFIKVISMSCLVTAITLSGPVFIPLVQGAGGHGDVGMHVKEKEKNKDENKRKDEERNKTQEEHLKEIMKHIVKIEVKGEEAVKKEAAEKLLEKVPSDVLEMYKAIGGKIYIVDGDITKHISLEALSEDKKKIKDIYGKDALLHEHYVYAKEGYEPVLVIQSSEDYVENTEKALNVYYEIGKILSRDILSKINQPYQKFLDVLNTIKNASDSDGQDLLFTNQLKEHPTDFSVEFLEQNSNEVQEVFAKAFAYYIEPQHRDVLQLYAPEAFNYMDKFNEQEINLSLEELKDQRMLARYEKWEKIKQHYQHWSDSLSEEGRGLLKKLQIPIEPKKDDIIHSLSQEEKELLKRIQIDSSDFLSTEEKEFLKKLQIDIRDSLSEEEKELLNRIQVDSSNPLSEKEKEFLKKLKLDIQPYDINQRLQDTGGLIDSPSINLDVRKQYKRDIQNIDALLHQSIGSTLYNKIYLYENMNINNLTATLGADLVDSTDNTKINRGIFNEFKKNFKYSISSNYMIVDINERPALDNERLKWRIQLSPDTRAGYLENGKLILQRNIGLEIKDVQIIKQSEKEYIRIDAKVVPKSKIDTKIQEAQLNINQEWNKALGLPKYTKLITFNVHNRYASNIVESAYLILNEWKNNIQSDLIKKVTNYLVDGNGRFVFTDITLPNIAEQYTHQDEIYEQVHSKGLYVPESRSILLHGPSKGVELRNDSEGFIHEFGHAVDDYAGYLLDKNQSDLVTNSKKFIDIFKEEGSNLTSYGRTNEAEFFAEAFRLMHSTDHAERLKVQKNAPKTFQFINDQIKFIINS

Measured: inhibition

CN(C)c1ccc(Nc2c3c4c(cccc4n(C)c2=O)C(=O)c2ccccc2-3)cc1
inactive: [1] -13.5% | [2] -3.2% | [3] -18.1%

C(=C\c1ccc2ccccc2n1)/c1ccccc1
inactive: [1] 1.3% | [2] 0.8% | [3] -3.3%

COc1ccc2[nH]c(=O)c(CNC3CCCCC3)cc2c1
inactive: [1] -1.7% | [2] 0.9% | [3] -0.1%

CN(Cc1ccccc1)CC(O)COc1ccc(CNCc2cccnc2)cc1 (stereo not drawn)
inactive: [1] -3.8% | [2] 0.2% | [3] -5.3%

CN(C(=O)C(Cl)Cl)c1ccc(OC(=O)c2ccco2)cc1
inactive: [1] 1.7% | [2] 0.7% | [3] -0.8%

Cc1ncoc1C(=O)N1CCCC(C(=O)c2ccc(-c3ccccc3)c(F)c2)C1 (stereo not drawn)
inactive: [1] -2.3% | [2] -0.1% | [3] -5.3%

COc1ccc(-c2coc3cc(O)cc(O)c3c2=O)cc1
inactive: [1] 0.3% | [2] -0.7% | [3] 0.1%

COc1cc2c(cc1OC)C(Cc1ccc(O)cc1)N(C)CC2 (stereo not drawn)
inactive: [1] 2.2% | [2] 0% | [3] -0.9%

COc1ccc2cc(-c3nc4ccccc4n3C)c(=O)oc2c1
inactive: [1] 2% | [2] 1.8% | [3] 1%

Cc1cc(=O)oc2c(CN(C)Cc3ccccc3)c(O)ccc12
inactive: [1] -0.2% | [2] -0.7% | [3] -3.4%

CC1CNCCN1S(=O)(=O)c1cccc2cnccc12 (stereo not drawn)
inactive: [1] 2.5% | [2] -0.1% | [3] 1.6%

— PubChem BioAssay
